Measurements taken from PubChem BioAssay (NCATS).
Unmarked numbers belong to inactive results. Inconclusive results are not listed. Entries that show only a call come without a potency. Active and inactive are the calls of the source. Unless noted, calls come from the whole dose curve; as a rule, active = well fitted curve in the direction sought with a large enough effect; inconclusive = small, poorly fitted or top-dose-only effect, or another doubt; inactive = no such curve, though single readings can be large; an effect the other way counts as inactive or inconclusive.

Key:
[1] = biological target: Cytochrome P450 2D6 (Homo sapiens) (UniProt P10635); assay: Cytochrome P450 family 2 subfamily D member 6 (CYP2D6) small molecule antagonists: luciferase biochemical (cell-free) qHTS assay (AID 1645840; active = well fitted curve in the direction sought with a large enough effect in the repeat runs; an effect the other way counts as inactive or inconclusive; note: nearly all actives have a fitted effect of over 55% in size; note: potency is the fitted concentration of half-maximal effect)
How it was run: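 P450-Glo CYP2D6 system: proluciferin substrate converted by enzyme to luciferin, read by luminescence proportional to activity. Enzyme-substrate mix with compound 10 min at room temperature, then NADPH regeneration 1 h before detection reagent.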

[2] = biological target: Cytochrome P450 2C9 (Homo sapiens) (UniProt P11712); assay: Cytochrome P450 family 2 subfamily C member 9 (CYP2C9) small molecule antagonists: luciferase biochemical (cell-free) qHTS assay (AID 1645842; active = well fitted curve in the direction sought with a large enough effect in the repeat runs; an effect the other way counts as inactive or inconclusive; note: nearly all actives have a fitted effect of over 55% in size; note: potency is the fitted concentration of half-maximal effect)
How it was run: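 P450-Glo CYP2C9 system: proluciferin substrate with enzyme in mix containing 0.4% BSA, 10 min at room temperature, then NADPH regeneration solution added and incubated 1 h at 37C. Detection reagent stopped reaction; luminescence read after 20 min as RLU.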

[3] = biological target: Rap guanine nucleotide exchange factor 3 (Homo sapiens) (UniProt O95398); assay: Confirmatory qHTS for antagonist of cAMP-regulated guanine nucleotide exchange factor 3 (EPAC1) (AID 1645880); note: potency is the fitted concentration of half-maximal effect; nearly all actives have a fitted effect of over 55% in size
How it was run: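 Released BODIPY-GDP fluoresces less than Rap1-bound BODIPY-GDP; the signal is followed at 480/540 nm at 5-min intervals over 30 min, after 5 min at room temperature. Reactions contain 100 nM EPAC1, 250 nM RAP1B-BODIPY-GDP and 50 uM GDP; results are normalized to ATA and DMSO.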

[4] = biological target: Rap guanine nucleotide exchange factor 3 (Homo sapiens) (UniProt O95398); assay: Confirmatory qHTS for agonist of cAMP-regulated guanine nucleotide exchange factor 3 (EPAC1) (AID 1645881);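 note: EPAC1 catalysed release of BODIPY-GDP from Rap1B seen as fluorescence loss; nearly all actives have a fitted effect of over 75% in size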
[5] = biological target: Rap guanine nucleotide exchange factor 4 (Homo sapiens) (UniProt Q8WZA2); assay: Confirmatory qHTS for agonist of cAMP-regulated guanine nucleotide exchange factor 4 (EPAC2) (AID 1645884);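 note: nucleotide exchange releases bodipy-GDP from Rap1 and this lowers its fluorescence; nearly all actives have a fitted effect of over 65% in size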
[6] = biological target: Rap guanine nucleotide exchange factor 4 (Homo sapiens) (UniProt Q8WZA2); assay: Confirmatory qHTS for antagonist of cAMP-regulated guanine nucleotide exchange factor 4 (EPAC2) (AID 1645885); note: nearly all actives have a fitted effect of over 25% in size
[7] = biological target: Rap guanine nucleotide exchange factor 3 (Homo sapiens) (UniProt O95398); assay: Counterscreen qHTS for antagonist of cAMP-regulated guanine nucleotide exchange factor 3 (EPAC1) (AID 1645888)
How it was run: (§1)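 Rap1B-BODIPY-GDP 250 nM + GDP 50 uM; cpds 7-pt, final 9.74 nM–152 uM (activator mode) or from 7.32 nM upwards (inhibitor mode); RT; FI 480/540 nm at 5 and 30 min, then ± cAMP, reread.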

[8] = biological target: Rap guanine nucleotide exchange factor 3 (Homo sapiens) (UniProt O95398); assay: Counterscreen qHTS for agonist of cAMP-regulated guanine nucleotide exchange factor 3 (EPAC1) (AID 1645889); note: nearly all actives have a fitted effect of over 40% in size
How it was run: as §1

[9] = biological target: Glutathione peroxidase 1 (Homo sapiens) (UniProt P07203); assay: Primary qHTS Assay for Inhibitors of Recombinant Selenoprotein Glutathione Peroxidase 1 (GPX1) (AID 1845191); note: nearly all actives have a fitted effect of over 65% in size
How it was run: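 NADPH consumption tracked by fluorescence at 340/450 nm between t=0 and t=15 min, room temperature. Final mix: 10 nM GPX1, 100 nM glutathione reductase, 1 mM GSH, 0.5 mM NADPH, 0.5 mM cumene hydroperoxide, 0.01% BSA; 30 min compound–enzyme preincubation.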

[10] = biological target: Phospholipid hydroperoxide glutathione peroxidase GPX4 (Homo sapiens) (UniProt P36969); assay: Primary qHTS Assay for Inhibitors of Recombinant Selenoprotein Glutathione Peroxidase 4 (GPX4) (AID 1845192); note: series mostly up to about 50 µM; nearly all actives have a fitted effect of over 65% in size
How it was run: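 NADPH consumption followed by fluorescence at 340/450 nm, t=0 and after 15 min at room temperature. Reaction started with cumene hydroperoxide (0.5 mM final) after 30 min compound–GPX4 preincubation; final 200 nM GPX4, 100 nM GR, 1 mM GSH, 0.5 mM NADPH.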

[11] = Viability counterscreen for antagonist of constitutive androstane receptor (CAR) against the NCATS DSHEA and TCM libraries (AID 1794837);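 note: compound exposure lasted 24 h before viability reading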
How it was run: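 Viability was measured by CellTiter-Fluor fluorescence (405/540 nm, 1 hr) in HepG2-CYP2B6-hCAR cells. Cells were co-treated 24 hr with 48 uM CITCO (final), antagonist mode, and test substances.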

[12] = Viability counterscreen for agonist of constitutive androstane receptor (CAR) against the NCATS DSHEA and TCM libraries (AID 1794838)
How it was run: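 Cell viability, from CellTiter-Fluor fluorescence (405/540 nm), was scored after a 24 h, 37C exposure of HepG2 cells carrying CYP2B6 reporter and hCAR to test substances in presence of 0.75 uM PK11195.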

[13] = biological target: Nuclear receptor subfamily 1 group I member 3 (Homo sapiens) (UniProt Q14994); assay: Primary qHTS for agonist of constitutive androstane receptor (CAR) against the NCATS DSHEA and TCM libraries (AID 1794839);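 note: HepG2 cells expressing human CAR with a CYP2B6 reporter plus PK11195 antagonist; luciferase reporter luminescence read with ONE-Glo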
How it was run: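 Agonist mode in presence of hCAR antagonist PK11195 (0.75 µM final): test substances, 24 h, 37 °C, on HepG2-CYP2B6-hCAR cells. Same-well readouts: fluorescence viability, then ONE-Glo luminescence; CITCO as reference agonist.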

[14] = HepG2 viability counterscreen (readout 2: ATP content) against the NCATS DSHEA and TCM libraries (AID 1794840);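 note: HepG2 cells exposed to substances for about 24 h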
How it was run: (§2)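 Readout 1: cellular protease activity, GF-AFC substrate (25 uM final, 30 min, fluorescence 380/510 nm). Readout 2: ATP content by CellTiter-Glo luminescence after 30 min at RT. Both follow ~24 h exposure of HepG2 cells (1,000/well) to substances.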

[15] = HepG2 viability counterscreen (readout 1: protease activity) against the NCATS DSHEA and TCM libraries (AID 1794841);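 note: cells exposed to compounds for about 24 h before the protease read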
How it was run: as §2

[16] = biological target: Cytochrome P450 3A4 (Homo sapiens) (UniProt P08684); assay: qHTS for inhibitors of CYP3A4 against the NCATS DSHEA and TCM libraries (AID 1919971);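 note: inhibition lowers luminescence from luciferin made by CYP3A4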
How it was run: (§3)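 Each CYP isoform and its pro-luciferin substrate, at isoform-specific final concentrations, were preincubated 15 min at RT with substances. NADPH regeneration solution (1x) started a 30-45 min reaction, and P450-Glo luminescence was read.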

[17] = biological target: Cytochrome P450 2D6 (Homo sapiens) (UniProt P10635); assay: qHTS for inhibitors of CYP2D6 against the NCATS DSHEA and TCM libraries (AID 1919972)
How it was run: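 CYP2D6 enzyme with pro-luciferin substrate in manufacturer buffer (typically 100 mM KPO4), preincubated 15 min RT with substances (most at 19.5 nM upward); NADPH regeneration system (1x) started 30–45 min RT reaction; P450-Glo luminescence read after 30 min; quinidine as intraplate control.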

[18] = biological target: Cytochrome P450 2C9 (Homo sapiens) (UniProt P11712); assay: qHTS for inhibitors of CYP2C9 against the NCATS DSHEA and TCM libraries (AID 1919973);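 note: luminogenic pro-luciferin CYP2C9 substrate turned into luciferin with NADPH regeneration; series mostly up to about 34 µM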
How it was run: as §3

[19] = biological target: Cytochrome P450 2C19 (Homo sapiens) (UniProt P33261); assay: qHTS for inhibitors of CYP2C19 against the NCATS DSHEA and TCM libraries (AID 1919974);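 note: luminescence from luciferin released by CYP2C19 oxidation of a pro-luciferin substrate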
How it was run: as §3

[20] = KB-3-1 P-gp reporter qHTS against the NCATS DSHEA and TCM libraries (AID 1919975)
How it was run: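 Cell viability by CellTiter-Glo luminescence following ~72 h compound exposure (concentration-response). Uses parental, non-P-gp-overexpressing KB-3-1 line, 500 cells/well in DMEM/10% FBS, attached ~4 h before dosing.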

[21] = biological target: Cytochrome P450 1A2 (Homo sapiens) (UniProt P05177); assay: qHTS for inhibitors of CYPIA2 against the NCATS DSHEA and TCM libraries (AID 1919976); note: series mostly up to about 37 µM
How it was run: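 Reaction started with 1x NADPH regeneration solution and run 30-45 min, room temperature, protected from light, after compounds sat 15 min with CYP1A2 and pro-luciferin substrate. P450-Glo detection gave luminescence; furafylline served as control.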

[22] = qHTS Counterscreen for compound interference against the NCATS DSHEA and TCM libraries (AID 1919978); conditions: firefly luciferase detection reagent interference, luminescence;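 note: compounds preincubated with 1 µM D-luciferin or buffer before detection reagent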
How it was run: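 With 1 uM D-luciferin or phosphate buffer only, compounds at final 19.5 nM–39.8 uM were incubated for 15 min at room temperature. Luciferase detection reagent was then added, and luminescence was measured after a further 30 min at room temperature.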

[23] = Dual reporter qHTS for agonist of Pregnane X Receptor (hPXR) against the NCATS DSHEA and TCM libraries: Fluorescence readout (AID 1920058)
How it was run: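 Viability readout (CellTiter-Fluor, 405/540 nm, 1 h) from agonist-mode PXR dual reporter in hPXR-Luc HepG2 cells. Substances ~24 h, 37 °C, 5% CO2; rifampicin reference, tetraoctyl ammonium bromide cytotoxic control.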

[24] = biological target: Nuclear receptor subfamily 1 group I member 2 (Homo sapiens) (UniProt O75469); assay: Dual reporter qHTS for agonist of Pregnane X Receptor (hPXR) against the NCATS DSHEA and TCM libraries: Luminescence readout (AID 1920059)
How it was run: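 Luminescent PXR reporter read (ONE-Glo) after a CellTiter-Fluor viability read, following 24 h, 37C treatment of HepG2 cells stably carrying hPXR-Luc.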

[25] = biological target: Nuclear receptor subfamily 1 group I member 2 (Homo sapiens) (UniProt O75469); assay: Dual reporter qHTS for antagonist of Pregnane X Receptor (hPXR) against the NCATS DSHEA and TCM libraries: Luminescence Readout (AID 1920060);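 note: HepG2 cells carrying hPXR luciferase reporter stimulated with rifampicin at 2 µM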
How it was run: (§4)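 Antagonist mode: rifampicin 2 uM final co-added with compounds to hPXR-LucHepG2 cells for 24 h at 37C. Viability by CellTiter-Fluor, Ex/Em 405/540 nm, 1 h; reporter by ONE-Glo luminescence.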

[26] = Dual reporter qHTS for antagonist of Pregnane X Receptor (hPXR) against the NCATS DSHEA and TCM libraries: Fluorescence Readout (AID 1920061)
How it was run: as §4

Chain of Rap guanine nucleotide exchange factor 3 (Homo sapiens) (O95398 whole entry, looked up): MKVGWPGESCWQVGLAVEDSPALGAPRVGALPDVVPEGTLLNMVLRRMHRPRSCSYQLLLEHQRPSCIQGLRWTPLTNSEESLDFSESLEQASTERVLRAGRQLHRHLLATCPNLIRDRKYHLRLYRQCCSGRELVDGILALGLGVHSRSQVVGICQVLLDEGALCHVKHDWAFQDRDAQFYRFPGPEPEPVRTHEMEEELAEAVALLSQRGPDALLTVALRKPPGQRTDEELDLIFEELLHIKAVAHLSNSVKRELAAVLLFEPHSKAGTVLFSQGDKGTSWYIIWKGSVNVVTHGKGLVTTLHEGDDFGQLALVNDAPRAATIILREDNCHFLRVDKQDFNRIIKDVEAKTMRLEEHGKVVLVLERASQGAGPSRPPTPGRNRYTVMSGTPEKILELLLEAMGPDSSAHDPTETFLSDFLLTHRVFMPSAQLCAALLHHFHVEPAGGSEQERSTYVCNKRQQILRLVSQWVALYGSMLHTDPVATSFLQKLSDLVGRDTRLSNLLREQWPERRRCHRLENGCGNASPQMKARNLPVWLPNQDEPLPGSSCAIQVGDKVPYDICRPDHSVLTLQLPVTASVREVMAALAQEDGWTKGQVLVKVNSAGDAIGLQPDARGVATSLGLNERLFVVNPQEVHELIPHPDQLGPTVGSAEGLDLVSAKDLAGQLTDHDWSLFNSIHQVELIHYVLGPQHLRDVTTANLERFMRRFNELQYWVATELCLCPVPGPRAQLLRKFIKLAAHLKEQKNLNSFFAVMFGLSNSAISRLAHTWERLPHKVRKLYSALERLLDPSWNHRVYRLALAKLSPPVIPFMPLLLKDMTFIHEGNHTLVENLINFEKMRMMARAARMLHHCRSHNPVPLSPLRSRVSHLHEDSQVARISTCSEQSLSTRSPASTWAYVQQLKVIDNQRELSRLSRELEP
Chain of Cytochrome P450 2D6 (Homo sapiens) (P10635 whole entry, looked up): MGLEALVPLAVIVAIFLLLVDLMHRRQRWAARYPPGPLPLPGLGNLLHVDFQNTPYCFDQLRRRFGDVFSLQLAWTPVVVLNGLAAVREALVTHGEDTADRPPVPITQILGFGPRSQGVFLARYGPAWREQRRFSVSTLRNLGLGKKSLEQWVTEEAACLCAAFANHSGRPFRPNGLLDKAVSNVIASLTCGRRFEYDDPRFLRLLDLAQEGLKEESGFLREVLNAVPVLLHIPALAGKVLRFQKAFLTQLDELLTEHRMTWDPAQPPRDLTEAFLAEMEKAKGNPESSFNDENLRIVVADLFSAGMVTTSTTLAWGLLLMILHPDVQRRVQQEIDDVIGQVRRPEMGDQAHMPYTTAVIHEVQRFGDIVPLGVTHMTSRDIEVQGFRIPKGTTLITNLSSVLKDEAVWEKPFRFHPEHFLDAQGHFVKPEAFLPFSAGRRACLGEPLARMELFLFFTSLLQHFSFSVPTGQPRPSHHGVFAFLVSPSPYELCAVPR
Chain of Rap guanine nucleotide exchange factor 4 (Homo sapiens) (Q8WZA2 whole entry, looked up): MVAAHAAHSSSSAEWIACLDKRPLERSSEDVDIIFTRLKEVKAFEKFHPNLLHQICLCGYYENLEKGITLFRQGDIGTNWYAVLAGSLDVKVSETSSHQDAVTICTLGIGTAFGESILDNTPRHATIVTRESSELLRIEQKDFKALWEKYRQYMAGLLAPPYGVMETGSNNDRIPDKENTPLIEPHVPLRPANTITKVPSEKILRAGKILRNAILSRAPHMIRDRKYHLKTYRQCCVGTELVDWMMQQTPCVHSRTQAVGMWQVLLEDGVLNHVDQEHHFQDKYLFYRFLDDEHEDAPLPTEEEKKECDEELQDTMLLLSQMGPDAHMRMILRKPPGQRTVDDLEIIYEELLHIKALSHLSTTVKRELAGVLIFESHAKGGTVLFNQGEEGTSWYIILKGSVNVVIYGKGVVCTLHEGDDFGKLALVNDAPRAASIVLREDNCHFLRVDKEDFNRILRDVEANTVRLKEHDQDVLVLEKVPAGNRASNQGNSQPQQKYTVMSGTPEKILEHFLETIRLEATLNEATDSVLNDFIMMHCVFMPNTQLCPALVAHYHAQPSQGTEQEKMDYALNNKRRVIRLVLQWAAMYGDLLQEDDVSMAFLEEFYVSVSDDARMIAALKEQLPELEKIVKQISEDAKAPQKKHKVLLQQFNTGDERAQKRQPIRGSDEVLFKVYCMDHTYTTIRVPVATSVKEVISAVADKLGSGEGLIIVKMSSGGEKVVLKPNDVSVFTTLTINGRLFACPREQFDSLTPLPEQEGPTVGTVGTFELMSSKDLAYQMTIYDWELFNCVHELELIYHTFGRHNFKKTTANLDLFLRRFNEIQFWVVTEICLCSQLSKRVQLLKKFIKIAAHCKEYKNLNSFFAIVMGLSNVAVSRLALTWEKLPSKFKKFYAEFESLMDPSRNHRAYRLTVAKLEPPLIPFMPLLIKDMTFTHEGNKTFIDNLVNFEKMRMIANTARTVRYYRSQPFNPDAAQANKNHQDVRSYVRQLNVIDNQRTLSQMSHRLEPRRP
Chain of Cytochrome P450 2C9 (Homo sapiens) (P11712 whole entry, looked up): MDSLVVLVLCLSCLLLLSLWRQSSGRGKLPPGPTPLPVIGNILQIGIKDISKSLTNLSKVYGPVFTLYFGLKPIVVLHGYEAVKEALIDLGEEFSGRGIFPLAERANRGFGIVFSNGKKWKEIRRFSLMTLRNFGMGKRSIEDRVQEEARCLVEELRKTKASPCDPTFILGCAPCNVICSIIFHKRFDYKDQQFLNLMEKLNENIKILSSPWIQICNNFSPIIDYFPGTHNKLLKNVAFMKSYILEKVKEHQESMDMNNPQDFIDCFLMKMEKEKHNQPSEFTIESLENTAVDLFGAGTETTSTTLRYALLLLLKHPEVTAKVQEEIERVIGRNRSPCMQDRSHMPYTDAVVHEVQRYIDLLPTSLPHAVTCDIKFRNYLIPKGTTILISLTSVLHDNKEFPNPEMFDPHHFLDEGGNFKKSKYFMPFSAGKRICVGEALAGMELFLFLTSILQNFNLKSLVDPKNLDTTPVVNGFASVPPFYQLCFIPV
Chain of Nuclear receptor subfamily 1 group I member 2 (Homo sapiens) (O75469 whole entry, looked up): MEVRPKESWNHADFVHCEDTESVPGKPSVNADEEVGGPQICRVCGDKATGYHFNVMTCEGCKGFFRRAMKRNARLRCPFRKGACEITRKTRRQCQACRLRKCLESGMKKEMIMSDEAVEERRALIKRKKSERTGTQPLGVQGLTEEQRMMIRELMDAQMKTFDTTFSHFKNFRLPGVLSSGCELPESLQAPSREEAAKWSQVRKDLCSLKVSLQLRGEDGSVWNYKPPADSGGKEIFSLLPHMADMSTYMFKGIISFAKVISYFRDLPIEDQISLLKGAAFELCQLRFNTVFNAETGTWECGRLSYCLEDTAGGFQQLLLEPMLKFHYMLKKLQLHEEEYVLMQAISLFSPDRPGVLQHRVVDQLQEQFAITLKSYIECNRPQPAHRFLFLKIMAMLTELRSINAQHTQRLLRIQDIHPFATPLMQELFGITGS
Chain of Nuclear receptor subfamily 1 group I member 3 (Homo sapiens) (Q14994 whole entry, looked up): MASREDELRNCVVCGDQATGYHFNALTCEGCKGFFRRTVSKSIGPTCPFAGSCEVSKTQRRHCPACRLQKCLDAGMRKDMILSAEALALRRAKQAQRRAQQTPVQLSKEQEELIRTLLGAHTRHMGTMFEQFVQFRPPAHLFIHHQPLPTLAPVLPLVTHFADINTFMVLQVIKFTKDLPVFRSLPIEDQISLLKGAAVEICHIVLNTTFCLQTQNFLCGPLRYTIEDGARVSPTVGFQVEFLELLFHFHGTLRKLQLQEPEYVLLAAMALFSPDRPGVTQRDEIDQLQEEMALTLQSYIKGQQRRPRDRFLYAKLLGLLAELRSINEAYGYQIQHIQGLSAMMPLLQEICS
Chain of Cytochrome P450 3A4 (Homo sapiens) (P08684 whole entry, looked up, canonical isoform): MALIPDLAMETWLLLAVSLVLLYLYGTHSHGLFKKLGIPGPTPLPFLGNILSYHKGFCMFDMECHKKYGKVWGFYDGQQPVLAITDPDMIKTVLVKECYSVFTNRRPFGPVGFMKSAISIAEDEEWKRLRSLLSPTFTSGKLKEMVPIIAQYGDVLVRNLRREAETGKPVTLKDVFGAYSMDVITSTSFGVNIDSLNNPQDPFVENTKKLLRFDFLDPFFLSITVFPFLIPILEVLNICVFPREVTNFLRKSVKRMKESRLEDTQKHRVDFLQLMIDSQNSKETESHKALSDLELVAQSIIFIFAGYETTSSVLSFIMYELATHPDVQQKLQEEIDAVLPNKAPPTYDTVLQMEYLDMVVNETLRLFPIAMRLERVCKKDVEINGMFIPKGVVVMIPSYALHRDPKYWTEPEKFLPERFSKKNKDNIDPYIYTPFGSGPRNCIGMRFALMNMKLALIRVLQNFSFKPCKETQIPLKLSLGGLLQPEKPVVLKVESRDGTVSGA
Chain of Cytochrome P450 2C19 (Homo sapiens) (P33261 whole entry, looked up): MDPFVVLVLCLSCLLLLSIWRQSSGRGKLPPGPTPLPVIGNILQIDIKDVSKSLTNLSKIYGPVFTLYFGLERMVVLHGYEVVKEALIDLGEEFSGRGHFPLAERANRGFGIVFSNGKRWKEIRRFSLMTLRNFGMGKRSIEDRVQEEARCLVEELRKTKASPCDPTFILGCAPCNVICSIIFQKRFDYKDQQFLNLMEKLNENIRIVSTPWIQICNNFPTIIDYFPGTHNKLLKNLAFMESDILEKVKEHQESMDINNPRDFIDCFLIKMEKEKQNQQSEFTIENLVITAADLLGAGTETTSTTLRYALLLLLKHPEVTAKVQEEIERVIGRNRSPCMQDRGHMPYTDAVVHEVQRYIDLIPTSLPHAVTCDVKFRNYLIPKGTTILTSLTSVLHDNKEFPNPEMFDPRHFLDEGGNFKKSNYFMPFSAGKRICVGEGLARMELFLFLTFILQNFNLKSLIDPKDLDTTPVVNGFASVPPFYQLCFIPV
Chain of Phospholipid hydroperoxide glutathione peroxidase GPX4 (Homo sapiens) (P36969 whole entry, looked up): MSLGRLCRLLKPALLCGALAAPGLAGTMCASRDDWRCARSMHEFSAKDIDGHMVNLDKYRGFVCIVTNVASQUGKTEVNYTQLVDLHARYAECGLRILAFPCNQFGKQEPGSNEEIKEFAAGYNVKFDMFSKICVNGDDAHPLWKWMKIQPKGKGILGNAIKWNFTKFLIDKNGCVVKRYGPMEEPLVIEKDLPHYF

SMILES: Cc1cccc(OCCCSc2nc(-c3ccc(C(C)(C)C)cc3)nc3cc(=O)[nH]n23)c1C
- Potency [1]: inactive
- Potency [2]: 13.5 µM (active)
- Potency [3]: 37.9 µM (active)
- Potency [4]: inactive
- Potency [5]: inactive
- Potency [6]: inactive
- Potency [7]: inactive
- Potency [8]: inactive

SMILES: COc1ccc(-n2nc3c(N4CCCC(C(=O)NCCc5ccccc5C)C4)nnc(C)c3c2C)cc1 (configuration not stated)
- Potency [1]: 2.68 µM (active)
- Potency [2]: 0.674 µM (active)

SMILES: Oc1c(C(c2ccccc2)N2CCN(c3cccc(Cl)c3)CC2)sc2nc(-c3ccco3)nn12 (configuration not stated)
- Potency [1]: 13.5 µM (active)
- Potency [2]: 5.35 µM (active)
- Potency [3]: 47.8 µM (active)
- Potency [4]: inactive
- Potency [5]: inactive
- outcome [6]: inactive [at 12.7 µM]

SMILES: Cc1cc(NC(=O)C2CCN(S(=O)(=O)c3ccc4[nH]c(=O)oc4c3)CC2)ccc1Br
- Potency [1]: 16.9 µM (active)
- Potency [2]: 0.425 µM (active)

SMILES: CC1(C#N)CCN(c2c(C(=O)N3CCC(C(=O)C4CC4)CC3)cnc3ccc(F)cc23)CC1
- Potency [1]: 10.7 µM (active)
- Potency [2]: 1.9 µM (active)

SMILES: Cc1cc(OCCCSc2nc(-c3ccc(C(C)(C)C)cc3)nc3cc(=O)[nH]n23)ccc1Cl
- Potency [1]: inactive
- Potency [2]: 15.1 µM (active)
- Potency [3]: 67.5 µM (active)
- Potency [4]: inactive
- Potency [5]: inactive
- outcome [6]: inactive [at 12.7 µM]
- Potency [7]: inactive
- Potency [8]: inactive

SMILES: COc1ccc(CCNc2nc(SCc3cccc(F)c3)nc3ccccc23)cc1OC
- Potency [1]: 0.301 µM (active)
- Potency [2]: 0.756 µM (active)

SMILES: CC(C)(C)c1ccc(-c2nc(SCCCOc3ccccc3)n3[nH]c(=O)cc3n2)cc1
- Potency [1]: inactive
- Potency [2]: 10.7 µM (active)
- Potency [3]: 60.1 µM (active)
- Potency [4]: inactive
- Potency [5]: inactive
- Potency [6]: inactive
- Potency [7]: inactive
- Potency [8]: inactive

SMILES: COc1ccc(C=CC(=O)O)cc1
- Potency [1]: inactive
- Potency [2]: inactive
- Potency [9]: inactive
- Potency [10]: inactive

SMILES: CCOC(=O)c1ccc(NC(=O)CSc2cc(-c3ccccc3)nc(C)n2)cc1
- Potency [1]: inactive
- Potency [2]: 0.952 µM (active)

SMILES: CCC(/C=C/[C@@H](C)[C@H]1CCC2C3CC=C4C[C@@H](O)CC[C@]4(C)C3CC[C@@]21C)C(C)C (some centres not stated)
- Potency [1]: inactive
- Potency [2]: inactive
- outcome [11]: inactive
- outcome [12]: inactive
- outcome [13]: inactive
- outcome [14]: inactive
- outcome [15]: inactive
- outcome [16]: inactive
- outcome [17]: inactive
- outcome [18]: inactive
- outcome [19]: inactive
- outcome [20]: inactive
- outcome [21]: inactive
- max response [22]: 3.05%
- outcome [23]: inactive
- outcome [24]: inactive
- outcome [25]: inactive
- outcome [26]: inactive
